Screening results (PubChem)
The sample as a whole holds a higher share of hits than the screen did.
GluA2 TARP mod: GluA2-stargazin AMPA receptor complex modulation. calls only at 30 µM. HEK293 GluA2+stargazin, membrane potential dye (FDSS), glutamate EC50; hits were called plate by plate, in both directions. O88602+P19491. AID 1259245. hit rate 3.5% among 40,000;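 active = any of four per-well response measures lying three or more SD from its plate-wide compound average, in either direction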
Target sequence (O88602 whole entry, looked up): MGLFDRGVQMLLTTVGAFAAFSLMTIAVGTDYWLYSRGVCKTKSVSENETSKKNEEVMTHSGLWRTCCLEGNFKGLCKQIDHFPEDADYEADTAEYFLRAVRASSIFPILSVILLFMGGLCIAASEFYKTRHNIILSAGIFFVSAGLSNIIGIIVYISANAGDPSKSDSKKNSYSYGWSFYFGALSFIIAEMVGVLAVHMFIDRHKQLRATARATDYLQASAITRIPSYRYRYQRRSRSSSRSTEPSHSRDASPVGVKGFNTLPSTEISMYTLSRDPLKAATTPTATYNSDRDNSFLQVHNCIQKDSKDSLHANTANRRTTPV
Target sequence (P19491 whole entry, looked up): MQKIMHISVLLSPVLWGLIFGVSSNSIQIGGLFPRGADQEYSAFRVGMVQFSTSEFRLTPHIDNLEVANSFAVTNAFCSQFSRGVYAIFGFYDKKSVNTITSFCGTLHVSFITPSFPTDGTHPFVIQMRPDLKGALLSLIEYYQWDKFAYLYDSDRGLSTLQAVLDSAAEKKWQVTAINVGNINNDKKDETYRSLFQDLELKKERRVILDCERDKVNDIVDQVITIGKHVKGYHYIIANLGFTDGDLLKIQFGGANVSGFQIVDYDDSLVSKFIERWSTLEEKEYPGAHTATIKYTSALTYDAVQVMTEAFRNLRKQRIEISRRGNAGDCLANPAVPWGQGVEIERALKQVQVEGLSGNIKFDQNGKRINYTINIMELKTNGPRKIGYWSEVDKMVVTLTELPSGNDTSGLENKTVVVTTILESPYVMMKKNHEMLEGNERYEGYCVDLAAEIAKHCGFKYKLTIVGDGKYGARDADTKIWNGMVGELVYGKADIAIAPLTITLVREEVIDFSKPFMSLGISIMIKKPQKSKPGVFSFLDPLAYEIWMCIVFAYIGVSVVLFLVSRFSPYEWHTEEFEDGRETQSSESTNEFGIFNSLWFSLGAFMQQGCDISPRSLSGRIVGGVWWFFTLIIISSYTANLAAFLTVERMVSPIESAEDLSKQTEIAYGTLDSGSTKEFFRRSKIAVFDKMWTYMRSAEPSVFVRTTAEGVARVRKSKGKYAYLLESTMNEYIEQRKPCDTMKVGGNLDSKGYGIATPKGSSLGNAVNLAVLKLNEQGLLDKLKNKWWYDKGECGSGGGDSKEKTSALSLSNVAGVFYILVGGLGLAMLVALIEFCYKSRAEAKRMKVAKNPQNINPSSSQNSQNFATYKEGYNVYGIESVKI
GIRK2 act: GIRK2 channel activators by thallium flux; AID 1259324; P48051; activation (% efficacy), % for hits at 37.5 µM; HEK293 GIRK2/NPY4 cells, thallium flux fluorescence; 34,000 tested, under 10 active;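 active = primary screen hit, no activity in plain HEK293 cells, and in GIRK2-only cells above 5% efficacy rising with concentration; inactive = the rest, including fluorescent compounds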;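 note: efficacy is normalized control-subtracted fluorescence 15 s after thallium addition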
The depositor's hits bear a star; i = inactive; · = no result given; + = active, no number.

SMILES | GluA2 TARP mod | GIRK2 act
O=S(=O)(NCC#CCN1CCc2ccccc2C1)c1cccc(Cl)c1 | i | i
O=S(=O)(Cc1ccccc1)NCC(c1ccco1)N1CCOCC1 (stereo not given) | i | i
COc1ccc(C)c2sc(N(CCN3CCOCC3)C(=O)c3ccc([N+](=O)[O-])s3)nc12 | + | ·
Cc1cc2c(cc1C)NC(CC(=O)Nc1cccc(Br)c1)C(=O)N2 (stereo not given) | i | ·
Cc1nnc2ccc(C(=O)O)cn12 | i | i
O=C(Nc1cc(-c2ccccc2)nn1CCO)c1ccco1 | i | i
Cc1cc(-c2nnc(NC(=O)c3ccc(Cl)cc3)o2)nn1C | + | i
Cc1c(Cl)ccc2sc(NCCCN(C)C)nc12 | i | i
c1ccn2cc(C34CC5CC(CC(C5)C3)C4)nc2c1 | + | ·
O=C(c1ccco1)N1CCC(c2ccsc2)CC1 | i | i
CCOC(=O)Nc1ccc2c(c1)NC(=O)C(C)(C)CO2 | i | i
CCOc1ccc(NC(=O)CSc2nc(=O)n(CCO)c3c2CCCC3)cc1 | + | i
COc1ccc(C)c2sc(N(CCN3CCOCC3)C(=O)c3ccccc3)nc12 | i | ·
COc1ccc(OC)c(C(=O)/C=C/c2ccccc2Cl)c1 | + | ·
CN(Cc1nc2ccccc2n1Cc1cccc(Cl)c1)C(=O)c1ccco1 | · | i
COc1ccc(N2CCN(CCCn3c(C)c(C)n4c5c(=O)[nH]c(=O)n(C)c5nc34)CC2)cc1 | + | ·
COc1ccc(NC(=O)NCCCn2nc(-c3ccccc3)ccc2=O)c(OC)c1 | i | i
CCN(CC)C(=O)Oc1ccc2c(=O)c(-c3ccc(OC)c(OC)c3)c(C)oc2c1 | + | i
C=CCN1C(=O)SC(CC(=O)Nc2ccc(Br)cc2)C1=O (stereo not given) | + | i
COc1cccc(NC(=O)CSc2ncc(S(=O)(=O)c3ccc(C(C)(C)C)cc3)c(=O)[nH]2)c1 | i | ·
CC1CCN(CC(O)COCCOc2ccc(Br)cc2)CC1 (stereo not given) | + | i
CCCC(CCC)C(=O)N1CCN(c2nccn2CC)CC1 | + | i
COc1ccc2sc(N(Cc3ccncc3)C(=O)c3ccccc3S(C)(=O)=O)nc2c1 | i | i
CC(=O)c1sc2nc(-c3ccco3)c3c(c2c1N)CCCC3 | + | ·
O=C(Cc1ccc(F)cc1)NCC1CCN(C(=O)c2cc3ccccc3o2)CC1 | i | i
SMILES | GluA2 TARP mod | GIRK2 act
O=S(=O)(NCc1ccc2c(c1)OCO2)N1CCOCC1 | i | i
O=C(CCn1c(=O)sc2ccccc21)NCCCN1CCOCC1 | i | i
CCc1ccc(NCc2cc3ccc(OC)cc3n(CC(=O)Nc3ccc(OC)cc3)c2=O)cc1 | + | i
COc1cccc2cc(C(=O)Nc3nnc(-c4cc(C)nn4C)o3)oc12 | + | i
O=C(C1COCC(=O)N1Cc1ccccc1)N1CCN(c2ccc(F)cc2)CC1 (stereo not given) | i | i
Cc1ccc2nc(N(CCN3CCOCC3)C(=O)c3ccc([N+](=O)[O-])o3)sc2c1 | + | ·
O=C(NCC(O)(c1ccccc1)C(F)(F)F)C1COc2ccccc2O1 (stereo not given) | i | i
COc1ccc(C(=O)Nc2ccc([N+](=O)[O-])cn2)cc1OC | + | ·
CC(C)n1ccc(-c2nnc(NC(=O)c3ccc(S(=O)(=O)N4CCOCC4)cc3)o2)n1 | i | i
O=C(Nc1ccccc1C(F)(F)F)c1ccc(=O)n(Cc2ccccc2F)c1 | + | i
Cc1cc(-c2nnc(NC(=O)c3nc4ccccc4s3)o2)nn1C | + | i
Cc1cccc(N2C(=O)CC(c3cn(C)c4ccccc34)C2=O)c1 (stereo not given) | i | ·
COc1ccccc1/C=C(\C#N)C(N)=C(C#N)C#N | + | i
CC(C)N1CCC(CNC(=O)C(=O)NCc2ccc3c(c2)OCO3)CC1 | i | i
O=C(NC(=S)Nc1ccc(S(=O)(=O)NC2CCCCC2)cc1)c1cccs1 | + | ·
O=C(c1cccs1)N1CCc2ccc(NS(=O)(=O)c3ccc4c(c3)OCCO4)cc21 | i | i
COCc1nc2ccccc2n1CC(O)COc1ccc(Cl)c(C)c1 (stereo not given) | i | i
COc1cc(/C=C2\SC(=S)N(c3ccc(O)c(C(=O)O)c3)C2=O)ccc1O | i | ·
COc1ccc(-c2c(NC(=O)c3cccs3)sc3ccccc3c2=O)cc1 | i | i
Cc1cc(C(=O)N2CCC3(CC2)OCCN3S(=O)(=O)c2cccs2)c(C)o1 | + | i
Cc1ccccc1CSC1=NCCN1S(=O)(=O)c1ccc(Br)cc1 | i | ·
O=C(c1ccco1)N1CCc2ccc(NC(=O)C3(c4ccccc4)CCOCC3)cc2C1 | i | i
COC(=O)C1CCN(C(=O)c2csc(NS(=O)(=O)c3ccccc3)n2)CC1 | i | i
CCCC(CCC)C(=O)N1CCN(c2nccn2C)CC1 | · | i
O=C1CCC(=O)N1CC(=O)N1CCCSCC1CN1CCOCC1 (stereo not given) | · | i
SMILES | GluA2 TARP mod | GIRK2 act
Cc1ccsc1C(O)CNC(=O)CSCc1ccccc1 (stereo not given) | i | i
COc1cc(C(=O)Oc2ccc3c(c2)O/C(=C\c2cccs2)C3=O)cc(OC)c1OC | i | ·
COCCCNC(=O)CC1Nc2ccccc2NC1=O (stereo not given) | i | ·
CCc1ccc(Oc2cc(N3CCC(C(=O)NCc4cccc(Cl)c4)CC3)ncn2)cc1 | i | i
Cc1ccccc1-c1ccc(N2CCC(C(=O)NCc3cccnc3)CC2)nn1 | i | i
COc1ccc(OC)c(NC(=O)C(=O)NCC2CCN(C)CC2)c1 | i | i
O=C(Cc1cccs1)N1CCN(C(=O)c2cnn3ccccc23)CC1 | i | i
CN(C)CCCNc1nc2ccc([N+](=O)[O-])cc2s1 | + | i
COc1ccc(N2CCN(S(=O)(=O)CCCNC(=O)c3ccccc3F)CC2)cc1 | i | ·
COc1ccc2nc(-c3ccc(NC(=O)c4ccc(OC)c(OC)c4)cc3)cn2n1 | · | i
COc1ccc(Cc2nnc(C3CCN(C(=O)c4ccc(=O)n(C)n4)CC3)s2)cc1 | i | i
COc1cccc2sc(N(CCN(C)C)C(=O)c3cc(C)nn3C)nc12 | + | i
COc1ccccc1-c1ccc(N2CCC(C(=O)NCCc3c[nH]c4ccccc34)CC2)nn1 | i | i
CCOc1ccc(-n2nnnc2CN2CCN(C(=O)c3c(F)cccc3Cl)CC2)cc1 | + | i
O=C(NNC(=O)c1cc2ccccc2oc1=O)c1ccc(=O)n(Cc2ccccc2)c1 | + | i
CS(=O)(=O)c1ccc(CC(=O)Nc2nc(-c3ccc(Oc4ccccc4)cc3)cs2)cc1 | i | ·
CCn1nc(C(=O)NCCn2nc(C)cc2C)ccc1=O | i | i
Cc1nn(C2CCS(=O)(=O)C2)c(C)c1CC(=O)Nc1ccc(F)c(Cl)c1 (stereo not given) | i | i
COc1ccc(OCC(=O)Nc2ccc3c(c2)N(C(=O)C(C)(C)C)CC3)cc1 | i | i
COc1cc(/C=C/c2ccc3cccc(O)c3n2)cc(Br)c1O | + | ·
COc1cc(CSc2c(CC(C)C)cnc3c2c(=O)n(C)c(=O)n3C)cc(OC)c1 | + | ·
O=S(=O)(NCC1CCN(C2CCCC2)CC1)c1ccc2c(c1)CCCC2 | + | i
COc1cc(S(=O)(=O)Nc2cccc3cn[nH]c23)c(OC)cc1Cl | i | ·
